Data on nine compounds can be found in PubChem BioAssay (NCATS).

For experiment [1], the target named is Cytochrome P450 1A2 (Homo sapiens) (UniProt P05177). Kind of experiment: p450-cyp1a2 (AID 410; calls by dose curve;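 note: -100% = full effect of reference inhibitor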). Particulars: recombinant CYP1A2, luciferin-ME demethylation, luminescence; series mostly up to 57 µM. The gist of the method: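 20nM CYP1A2 with 100uM Luciferin-ME (at Km) in 100mM KPO4; compound preincubated 10 min, NADPH regeneration added, 60 min at room temperature. Luciferin quantified by luminescence after detection reagent; normalized to 57 uM furafylline.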
Cytochrome P450 1A2 (Homo sapiens), sequence (P05177 whole entry, looked up): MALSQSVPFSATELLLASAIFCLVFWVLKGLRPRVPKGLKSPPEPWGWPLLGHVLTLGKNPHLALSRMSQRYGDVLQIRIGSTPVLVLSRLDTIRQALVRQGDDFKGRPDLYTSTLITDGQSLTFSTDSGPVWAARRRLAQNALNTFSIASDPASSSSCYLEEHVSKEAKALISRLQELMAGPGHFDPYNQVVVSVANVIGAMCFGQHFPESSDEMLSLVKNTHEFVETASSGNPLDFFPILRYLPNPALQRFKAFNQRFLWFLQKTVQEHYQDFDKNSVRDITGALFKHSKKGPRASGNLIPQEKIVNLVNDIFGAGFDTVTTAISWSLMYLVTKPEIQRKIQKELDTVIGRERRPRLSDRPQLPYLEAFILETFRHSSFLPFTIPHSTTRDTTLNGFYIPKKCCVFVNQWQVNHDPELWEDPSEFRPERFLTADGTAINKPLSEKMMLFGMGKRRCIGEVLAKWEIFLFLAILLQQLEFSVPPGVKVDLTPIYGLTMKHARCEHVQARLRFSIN

For experiment [2], the target named is Glucocorticoid receptor (Homo sapiens) (UniProt P04150). Briefly: GR-GFP Redistribution (AID 450;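 active = compounds whose dose series gives a full or clear partial fitted curve of increased nuclear translocation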; note: potency is the fitted concentration of half-maximal effect). The following applies: U2OS GR-GFP nuclear translocation, laser cytometry, 2 h.
Glucocorticoid receptor (Homo sapiens), sequence (P04150 whole entry, looked up, the tested form may be a part): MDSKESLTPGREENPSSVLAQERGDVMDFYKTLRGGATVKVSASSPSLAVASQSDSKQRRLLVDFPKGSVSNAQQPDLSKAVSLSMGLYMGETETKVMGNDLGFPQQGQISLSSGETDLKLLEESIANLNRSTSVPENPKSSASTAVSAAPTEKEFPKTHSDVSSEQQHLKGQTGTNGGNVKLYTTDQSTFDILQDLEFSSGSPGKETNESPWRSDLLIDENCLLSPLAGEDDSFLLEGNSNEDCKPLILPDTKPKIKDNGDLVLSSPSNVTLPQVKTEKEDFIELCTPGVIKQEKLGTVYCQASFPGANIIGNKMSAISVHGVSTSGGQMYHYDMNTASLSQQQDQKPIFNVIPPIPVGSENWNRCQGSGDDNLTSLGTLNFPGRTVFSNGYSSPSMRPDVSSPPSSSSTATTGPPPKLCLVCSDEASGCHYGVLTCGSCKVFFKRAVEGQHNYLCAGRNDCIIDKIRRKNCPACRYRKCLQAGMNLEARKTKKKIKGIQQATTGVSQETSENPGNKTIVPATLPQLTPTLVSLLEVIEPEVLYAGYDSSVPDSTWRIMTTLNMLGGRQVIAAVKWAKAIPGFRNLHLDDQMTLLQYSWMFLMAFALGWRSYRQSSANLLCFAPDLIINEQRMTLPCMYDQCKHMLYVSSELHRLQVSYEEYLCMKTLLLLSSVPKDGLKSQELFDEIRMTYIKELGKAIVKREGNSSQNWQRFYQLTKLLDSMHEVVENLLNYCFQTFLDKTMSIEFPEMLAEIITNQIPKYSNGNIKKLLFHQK
Experiment [3] shares this target. Briefly: GR-EFC Redistribution (AID 451; calls by dose curve; note: potency is the fitted concentration of half-maximal effect). The following applies: CHO-K1 GR-EFC translocation, beta-gal luminescence, 2 h. Put shortly: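 Translocation of GR-ED fusion to nuclear EA restores b-gal, read by luminescence after 1 h room-temperature detection. Engineered CHO-K1 biosensor cells, 1,000/well, exposed 2 h at 37 C to titrations up to 46 uM final.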
Experiment [4] has as its target Mitogen-activated protein kinase 10 (Mus musculus) (UniProt Q61831). Briefly: JNK3 AlphaScreen Assay (AID 530; active = well fitted curve in either direction with a large enough effect, not every such curve was filed as active;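 note: kinase came from lysate of stimulated human HepG2 cells; signal reports phosphorylation of biotinylated GST-cJun 1-79 at Ser73 with 10 µM ATP; % is set by controls: 0 for no effect and ±100 for the full control effect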). The following applies: JNK3 lysate, c-Jun phosphorylation; series mostly up to 57.1 µM. Put shortly:
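Compound titrations were preincubated 15 minutes at room temperature with substrate, antibody and pre-activated JNK3-containing HepG2 lysate. Reactions were started with 10 uM ATP and stopped with EDTA-containing bead buffer for AlphaScreen detection.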

In experiment [5] the target is 3',5'-cyclic-AMP phosphodiesterase 4B (Homo sapiens) (UniProt Q07343). Kind of experiment: qHTS Assay for Inhibitors of PDE-IV (AID 607; active = well fitted activation curve with a large enough effect in the main read-out, with a control signal flat, not every such curve was filed as active; note: % of control where 0% means no effect). Particulars: HEK293 ACTOne CNG channel cells, membrane potential fluorescence; series mostly up to 22.9 µM. The gist of the method:
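HEK293 ACTOne cells with CNG channel (1000/well), endogenous PDE4; membrane potential dye, compounds up to 22.9 uM final. Fluorescence Ex 535/Em 590; RO 20-1724 (100 uM final) as reference.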

The target of experiment [6] is Cytochrome P450 2D6 (Homo sapiens) (UniProt P10635). Kind of experiment: qHTS Assay for Inhibitors and Substrates of Cytochrome P450 2D6 (AID 891). Note: potency is the fitted concentration of half-maximal effect; nearly all actives have a fitted effect of over 60% in size. Particulars: recombinant CYP2D6, luciferin-ME EGE luminescence; series mostly up to 57.1 µM. The gist of the method:
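Human CYP2D6 (5 nM) with 30 uM Luciferin-ME EGE (at Km) in 100 mM KPO4, compound preincubated 10 min, then NADPH regeneration system for 60 min at room temperature. Luciferin read by luminescence; normalized to 1.43 uM quinidine.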

Experiment [7] deals with DNA dC->dU-editing enzyme APOBEC-3G (Homo sapiens) (UniProt Q9HC16). Kind of experiment: qHTS for inhibitors of Vif-A3G interactions: Validation (AID 588379). Note: 0% is about no effect. Particulars: Vif-A3G protein interaction assay; series mostly up to 46.1 µM. Put shortly: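 HeLa cells stably expressing Vif and A3G-eYFP, 700 cells/well, incubated overnight at 37 deg C, then exposed to compound overnight at 37 deg C. Inhibition of Vif-mediated degradation read as increased yellow fluorescence (Ex 488/Em 500-530) by laser-scanning cytometry.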
DNA dC->dU-editing enzyme APOBEC-3G (Homo sapiens), sequence (Q9HC16 whole entry, looked up): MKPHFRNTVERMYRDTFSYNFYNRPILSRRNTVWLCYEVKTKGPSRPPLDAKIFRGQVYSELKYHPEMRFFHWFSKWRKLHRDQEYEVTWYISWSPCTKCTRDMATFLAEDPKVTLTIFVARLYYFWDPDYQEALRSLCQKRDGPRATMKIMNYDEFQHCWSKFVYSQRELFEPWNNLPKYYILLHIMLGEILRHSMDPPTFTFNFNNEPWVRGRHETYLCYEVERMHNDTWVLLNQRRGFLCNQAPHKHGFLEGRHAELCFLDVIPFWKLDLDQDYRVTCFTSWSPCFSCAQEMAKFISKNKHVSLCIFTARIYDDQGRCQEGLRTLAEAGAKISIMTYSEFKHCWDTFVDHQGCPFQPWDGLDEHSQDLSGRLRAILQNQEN

The test system of experiment [8] is Zika virus NS2B-NS3 protease. Briefly: Primary screen GU AMC qHTS for Zika virus inhibitors (AID 1347154).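 Note: 0% = no-inhibitor control and -100% = no-enzyme control; nearly all actives have a fitted effect of over 70% in size.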 Particulars: Zika NS2B-NS3 unlinked protease, AMC fluorogenic substrate; series mostly up to 54.1 µM. Put shortly: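 Fluorogenic AMC-substrate cleavage by noncovalent NS2B-NS3 protease complex (25 nM, pH 8.0 Tris buffer with Tween 20) followed for 15 minutes at room temperature (~20% conversion). Percent inhibition from ex340/em450 signal change, fitted by 4-parameter Hill equation.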

In experiment [9] the target is Cytochrome P450 3A4 (Homo sapiens) (UniProt P08684). Kind of experiment: qHTS Assay for Inhibitors and Substrates of Cytochrome P450 3A4 (AID 884). Note: % is set by controls: 0 for no effect and ±100 for the full control effect; nearly all actives have a fitted effect of over 50% in size. The following applies: recombinant CYP3A4, Luciferin-PPXE luminescence; series mostly up to 57.1 µM. Put shortly: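 20 nM human CYP3A4 with 25 uM Luciferin-PPXE (at KM) in 200 mM KPO4, preincubated 10 min with compound; NADPH regeneration started a 60 min RT reaction. Luciferin detected by luminescence, normalized to 57 uM ketoconazole as full inhibition.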
Cytochrome P450 3A4 (Homo sapiens), sequence (P08684 whole entry, looked up): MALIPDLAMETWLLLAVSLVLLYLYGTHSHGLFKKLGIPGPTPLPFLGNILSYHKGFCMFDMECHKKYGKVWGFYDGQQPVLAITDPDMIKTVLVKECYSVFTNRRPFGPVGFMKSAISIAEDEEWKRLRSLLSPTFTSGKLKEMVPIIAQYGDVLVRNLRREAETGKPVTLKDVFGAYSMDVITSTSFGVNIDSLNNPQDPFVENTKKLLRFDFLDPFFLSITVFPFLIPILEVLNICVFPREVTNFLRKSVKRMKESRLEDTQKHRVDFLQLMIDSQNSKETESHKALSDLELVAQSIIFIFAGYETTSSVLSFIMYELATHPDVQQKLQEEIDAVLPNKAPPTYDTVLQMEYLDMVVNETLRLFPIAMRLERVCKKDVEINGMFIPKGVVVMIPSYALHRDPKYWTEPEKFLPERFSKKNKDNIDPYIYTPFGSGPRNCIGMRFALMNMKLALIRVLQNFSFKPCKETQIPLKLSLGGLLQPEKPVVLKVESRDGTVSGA

Experiment [10] has the same target. Kind of experiment: qHTS Assay for Activators of Cytochrome P450 3A4 (AID 885). Note: nearly all actives have a fitted effect of over 65% in size. Note: potency is the fitted concentration of half-maximal effect. The following applies: recombinant CYP3A4, Luciferin-PPXE luminescence, 60 min; series mostly up to 57.1 µM. The gist of the method: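 Human CYP3A4 (20 nM) with Luciferin-PPXE at 25 uM (its KM) in 200 mM KPO4; 10 min compound preincubation, then NADPH regeneration and 60 min reaction at RT. Luciferin read by luminescence; normalized to 57 uM ketoconazole full inhibition.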

The nature of experiment [11]: qHTS Assay for Lipid Storage Modulators (AID 1519; calls by dose curve; for activity change, negative = inhibition: % is set by controls: 0 for no effect and ±100 for the full control effect). Particulars: Drosophila S3 cells, BODIPY lipid droplet/cell ratio, laser cytometry, cells loaded with oleic acid; for activity change, negative = inhibition: at 57.5 µM (top of the series). Put shortly: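 Cells seeded at 5,000 per well were treated with compounds over a concentration series and loaded with oleic acid (400 uM, as added). Lipid droplet fluorescence (488 nm excitation, 500-530 nm channel) was read by laser-scanning cytometry and normalized to 20 uM Triacsin C.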

The target of experiment [12] is Ubiquitin carboxyl-terminal hydrolase 1 (Homo sapiens) (UniProt O94782). Kind of experiment: Inhibitors of USP1/UAF1: Pilot qHTS (AID 504865).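 Note: rhodamine fluorescence freed from ubiquitin-rhodamine substrate followed over time; top concentration of the series differs between compounds; % is set by controls: 0 for no effect and ±100 for the full control effect; nearly all actives have a fitted effect of over 35% in size.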 The following applies: purified USP1/UAF1, Ub-rhodamine cleavage fluorescence; series mostly up to 114 µM. Put shortly:
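USP1/UAF1 complex at 1 nM preincubated 15 min at room temperature with compound, then Ub-Rho substrate added at 150 nM final. Fluorescence (480/540 nm) read kinetically in 50 mM HEPES pH 7.8, 0.5 mM EDTA, 1 mM TCEP, 0.1 mg/ml BSA, 0.01% Tween-20.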

The nature of experiment [13]: AP1 Signaling Pathway (AID 357; active = well fitted curve in either direction with a large enough effect, not every such curve was filed as active;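 note: ME-180 reporter cells stimulated with EGF at its EC50 level; % is set by controls: 0 for no effect and ±100 for the full control effect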). Particulars: ME-180 (cervical carcinoma) AP-1-bla reporter, EGF-induced, beta-lactamase ratio, 5 h; series mostly up to 38 µM. Put shortly:
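Read-out was the 460nm/530nm emission ratio (excitation 405nm) after CCF4 loading for 2.5 hours at room temperature. Cells carried an AP-1-driven beta-lactamase reporter, were stimulated with EC50 EGF plus compound for 5 hours, and AC50 values came from titrations.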

The nature of experiment [14]: NFAT Signaling Pathway (AID 444; active = well fitted curve in either direction with a large enough effect, not every such curve was filed as active;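 note: carbachol stimulus at about its EC50 of 1 µM final; % is set by controls: 0 for no effect and ±100 for the full control effect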). The following applies: Jurkat NFAT-bla M1, carbachol, beta-lactamase ratio, 5 h. Put shortly: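 Read-out: CCF4 FRET ratio (460 nm/530 nm) after 1 h RT dye loading, used for %activity and AC50 from titration series. Cells: Jurkat NFAT-β-lactamase/M1 line, treated with compound plus 1 uM carbachol for 5 h, 37 °C.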
Experiment [15] has as its target Guanine nucleotide-binding protein G(i) subunit alpha-1 (Homo sapiens) (UniProt P63096). Briefly: qHTS Assay for Inhibitors of RGS12 GoLoco Motif Activity (Green Fluorophore) (AID 879).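 Note: 0% = labeled peptide with Gαi1 and full inhibition = labeled peptide alone without protein; negative values mean loss of peptide binding seen as reduced polarization.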 Particulars: Galphai1/FITC-RGS12 GoLoco peptide, fluorescence polarization; series mostly up to 57.1 µM. The gist of the method:
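Fluorescence polarization assay: 50 nM Gαi1 with 10 nM FITC-labeled RGS12 GoLoco peptide in 10 mM Tris pH 7.5, 150 mM NaCl, 0.1 mM GDP, 0.05% NP40, 10 min at room temperature with compound.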

Experiment [16] addresses Pyruvate kinase (Leishmania mexicana) (UniProt Q27686). Briefly: qHTS Validation Assay for Inhibitors of Leishmania Mexicana Pyruvate Kinase (AID 945).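 Note: 0% = DMSO only neutral control wells.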 Particulars: purified L. mexicana pyruvate kinase, enzyme activity, E451W mutant enzyme; series mostly up to 57.5 µM. The gist of the method: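 Eight-point qHTS titrations in triplicate, data normalized to DMSO neutral control. Reaction: 0.2 nM LmPYK E451W mutant, 0.5 mM PEP, 0.1 mM ADP, 7 mM MgCl2, pH 7.2, one hour at room temperature; luminescent ATP detection.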

For experiment [17], the target named is Alpha-galactosidase (Coffea arabica) (UniProt Q42656). Briefly: Counterscreen for Glucocerebrosidase Inhibitors: qHTS Assay for Coffee Bean alpha-Galactosidase at pH 4.5 (AID 957).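 Note: plate controls were enzyme alone for no effect and no enzyme for full effect.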 Particulars: purified coffee bean alpha-galactosidase, fluorogenic substrate; series mostly up to 76.9 µM. Put shortly:
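Coffee bean enzyme (2 nM) with 80 uM 4-methylumbelliferyl alpha-D-galactopyranoside in 50 mM citric acid, 0.005% Tween-20, pH 4.5, 20 min at room temperature; compounds 0.7 nM–77 uM. Stopped at pH 10, fluorescence 365/440 nm; AC50 from Hill fits.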

The target of experiment [18] is Alpha-galactosidase A (Homo sapiens) (UniProt P06280). Kind of experiment: Counterscreen for Glucocerebrosidase Inhibitors: qHTS Assay for Human alpha-Galactosidase at pH 4.5 (AID 992). Note: 0% is about no effect. Particulars: purified enzyme, fluorogenic substrate; series mostly up to 76.9 µM. Put shortly: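 Human enzyme (2 nM) with 80 uM 4-methylumbelliferyl alpha-D-galactopyranoside in 50 mM citric acid, 0.005% Tween-20, pH 4.5, 20 min at room temperature. Compounds 0.7 nM–77 uM; fluorescence Ex 365/Em 440 after pH 10 stop; AC50 from Hill fits.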
Alpha-galactosidase A (Homo sapiens), sequence (P06280 whole entry, looked up): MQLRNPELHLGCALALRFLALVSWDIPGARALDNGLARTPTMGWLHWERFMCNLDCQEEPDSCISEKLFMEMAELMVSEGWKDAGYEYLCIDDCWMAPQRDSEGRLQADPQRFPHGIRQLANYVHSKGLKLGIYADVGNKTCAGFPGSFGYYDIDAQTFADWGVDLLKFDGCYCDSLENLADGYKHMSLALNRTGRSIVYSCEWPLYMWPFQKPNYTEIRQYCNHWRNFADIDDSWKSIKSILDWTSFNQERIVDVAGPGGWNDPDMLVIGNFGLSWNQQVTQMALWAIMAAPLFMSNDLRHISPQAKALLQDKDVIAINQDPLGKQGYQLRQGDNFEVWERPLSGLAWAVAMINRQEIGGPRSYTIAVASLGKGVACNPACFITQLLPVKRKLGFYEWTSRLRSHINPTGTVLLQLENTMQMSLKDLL

Where [19] appears, read: measured here: cell count channel max response.
[20] abbreviates: measured here: lipid channel max response.

Results filed as inconclusive are left out. The source made the active and inactive calls. Unless noted, calls come from the whole dose curve; as a rule, active = well fitted curve in the direction sought with a large enough effect; inconclusive = small, poorly fitted or top-dose-only effect, or another doubt; inactive = no such curve, though single readings can be large; an effect the other way counts as inactive or inconclusive.

3',5'-cyclic-AMP phosphodiesterase 4B (Homo sapiens), sequence (Q07343 whole entry, looked up): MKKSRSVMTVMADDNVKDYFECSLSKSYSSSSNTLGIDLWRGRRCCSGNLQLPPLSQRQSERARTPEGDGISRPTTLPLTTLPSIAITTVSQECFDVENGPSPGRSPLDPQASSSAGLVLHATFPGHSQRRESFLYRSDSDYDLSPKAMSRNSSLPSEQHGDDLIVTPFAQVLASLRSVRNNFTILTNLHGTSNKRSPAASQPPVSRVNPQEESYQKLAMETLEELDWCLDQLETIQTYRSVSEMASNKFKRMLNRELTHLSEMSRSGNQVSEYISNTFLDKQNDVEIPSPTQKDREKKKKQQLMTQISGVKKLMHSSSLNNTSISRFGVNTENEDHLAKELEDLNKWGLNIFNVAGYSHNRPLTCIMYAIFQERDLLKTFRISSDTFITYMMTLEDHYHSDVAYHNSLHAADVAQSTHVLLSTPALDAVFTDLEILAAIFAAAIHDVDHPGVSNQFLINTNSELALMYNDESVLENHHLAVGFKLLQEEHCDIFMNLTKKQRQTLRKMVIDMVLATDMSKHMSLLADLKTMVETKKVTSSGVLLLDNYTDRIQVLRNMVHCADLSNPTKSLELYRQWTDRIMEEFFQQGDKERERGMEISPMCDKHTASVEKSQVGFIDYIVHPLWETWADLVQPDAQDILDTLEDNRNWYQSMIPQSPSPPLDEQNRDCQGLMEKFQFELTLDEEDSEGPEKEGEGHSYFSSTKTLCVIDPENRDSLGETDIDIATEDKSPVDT
Cytochrome P450 2D6 (Homo sapiens), sequence (P10635 whole entry, looked up): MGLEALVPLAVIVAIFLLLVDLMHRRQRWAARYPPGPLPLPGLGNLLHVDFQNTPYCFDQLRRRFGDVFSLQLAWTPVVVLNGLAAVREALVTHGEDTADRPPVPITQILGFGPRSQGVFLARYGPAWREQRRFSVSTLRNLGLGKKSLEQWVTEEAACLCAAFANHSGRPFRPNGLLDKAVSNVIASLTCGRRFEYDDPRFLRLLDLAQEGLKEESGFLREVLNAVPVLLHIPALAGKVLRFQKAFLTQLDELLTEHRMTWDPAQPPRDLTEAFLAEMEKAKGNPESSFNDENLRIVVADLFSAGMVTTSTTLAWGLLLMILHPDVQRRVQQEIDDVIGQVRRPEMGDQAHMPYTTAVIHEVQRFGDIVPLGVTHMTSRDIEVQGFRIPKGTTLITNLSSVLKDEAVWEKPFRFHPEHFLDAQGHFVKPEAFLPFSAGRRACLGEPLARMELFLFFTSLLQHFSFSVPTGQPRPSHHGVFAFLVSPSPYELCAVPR
Guanine nucleotide-binding protein G(i) subunit alpha-1 (Homo sapiens), sequence (P63096 whole entry, looked up): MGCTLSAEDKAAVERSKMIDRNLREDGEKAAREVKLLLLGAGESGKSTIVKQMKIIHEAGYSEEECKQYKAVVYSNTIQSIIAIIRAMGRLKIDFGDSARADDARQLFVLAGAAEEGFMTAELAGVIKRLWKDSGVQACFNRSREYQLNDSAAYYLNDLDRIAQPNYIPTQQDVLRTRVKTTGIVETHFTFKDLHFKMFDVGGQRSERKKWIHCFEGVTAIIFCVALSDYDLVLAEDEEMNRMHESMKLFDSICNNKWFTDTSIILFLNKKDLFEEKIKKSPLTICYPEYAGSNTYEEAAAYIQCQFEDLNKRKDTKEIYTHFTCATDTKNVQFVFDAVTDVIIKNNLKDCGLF
Pyruvate kinase (Leishmania mexicana), sequence (Q27686 2-499 E452W): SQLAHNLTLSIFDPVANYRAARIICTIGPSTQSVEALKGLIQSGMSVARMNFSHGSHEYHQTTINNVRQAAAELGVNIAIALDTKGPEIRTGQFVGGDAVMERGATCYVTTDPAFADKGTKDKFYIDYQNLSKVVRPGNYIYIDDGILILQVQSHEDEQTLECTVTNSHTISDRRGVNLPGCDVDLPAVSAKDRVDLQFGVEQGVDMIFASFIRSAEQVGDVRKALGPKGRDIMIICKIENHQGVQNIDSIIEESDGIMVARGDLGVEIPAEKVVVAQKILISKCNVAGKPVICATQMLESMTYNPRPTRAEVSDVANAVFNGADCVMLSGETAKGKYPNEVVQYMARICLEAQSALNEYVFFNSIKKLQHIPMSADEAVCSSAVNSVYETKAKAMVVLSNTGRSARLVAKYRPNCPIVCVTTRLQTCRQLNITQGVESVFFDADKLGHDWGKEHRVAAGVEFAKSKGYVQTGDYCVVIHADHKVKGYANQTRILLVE

Take `N[C@H](Cc1o[nH]c(=O)c1Cl)C(=O)O`: the Potency entry in [1], in experiment [5], in experiment [7] and in experiment [8] was “inactive” each time. The figures for the Potency in experiment [2], in experiment [3] and in experiment [6] were > 46 µM (inactive), > 46 µM (inactive) and 158 nM (active), respectively. Further, the compound was called inactive in experiment [4].

With `CC(C)n1cnc2c(C(=O)N[C@H]3CN4CCC3CC4)cc(Cl)cc21`, the Potency in experiment [3] is > 46 µM (inactive); in experiment [10] it was 31.6 µM (active). Moreover, the Potency result in [5], in experiment [9], in experiment [12], in experiment [7] and in [8] was “inactive” throughout. The activity change, negative = inhibition in experiment [11] was 2.71% (inactive). Also, the max response was 14.7% in [11] (setting [19]) and 19.1% in experiment [11] (setting [20]).

As to `Oc1ccc2c3c1O[C@H]1c4oc5ccccc5c4C[C@]4(O)[C@H](C2)N(CC2CC2)CC[C@@]314`, the result in experiment [13], in [4], in experiment [15], in experiment [16], in experiment [17] and in experiment [18] was inactive. For the same compound, the Potency result in [1], in experiment [5], in experiment [10], in experiment [7] and in experiment [8] was “inactive” throughout. Further, the activity change, negative = inhibition in experiment [14] (at 38 µM (top of the series)) was -24.9% (inactive). Also, the results for the Potency in experiment [2], in experiment [3] and in experiment [6] were > 46 µM (inactive), > 46 µM (inactive) and 1260 nM (active), respectively.

Regarding `CC(C)[C@@]1(NC(=O)[C@H]2CC3c4cccc5[nH]cc(c45)C[C@H]3N(C)C2)O[C@@]2(O)C3CCCN3C(=O)[C@@H](Cc3ccccc3)N2C1=O` (stereo partly specified), the Potency result in experiment [8] is “inactive”.

On to `Oc1ccc2c3c1O[C@H]1c4[nH]c5c(c4C[C@@]4(O)[C@@H](C2)N(CC2CC2)CC[C@]314)C[C@]1(O)[C@H]2Cc3ccc(O)c4c3[C@@]1(CCN2CC1CC1)[C@@H]5O4`, for which the Potency in [2] and in [3] was > 46 µM (inactive) in each case. Besides, the Potency result in experiment [5], in experiment [7] and in [8] was “inactive” throughout. For the same compound, in [11], the activity change, negative = inhibition was -0.108% (inactive). The max response in experiment [11] (setting [19]) came to 16.4%; in experiment [11] (setting [20]), 18.7%.

Regarding `COc1ccc2[nH]cc(CCN(C)C)c2c1`, the activity change, negative = inhibition in experiment [14] (at 17.2 µM (top of the series)) was -12.1% (inactive).

For the compound `c1ccc2c3c([nH]c2c1)CNCC3`, the activity change, negative = inhibition in experiment [14] (at 17.2 µM (top of the series)) was 11% (inactive).

As to `CCN(CC)CCO[C@H]1CC[C@@]2(C)C(=CC[C@@H]3[C@H]2CC[C@]2(C)C(=O)CC[C@H]32)C1`, the Potency entry in [9] is “inactive”.

`C[C@@H]1O[C@@H](O[C@H]2C[C@@H](O)[C@]3(CO)[C@@H]4C(CC[C@]3(O)C2)[C@@]2(O)CC[C@H](C3=CC(=O)OC3)[C@@]2(C)C[C@H]4O)[C@H](O)[C@H](O)[C@H]1O` (stereo partly specified): the Potency entry in experiment [9] was “inactive”.
